The record followed here is PubChem BioAssay (NCATS).

Records with an inconclusive call do not appear. A number with no mark means an inactive call. The source made the active and inactive calls. The call rests on the fitted dose curve; in most records, active means well fitted inhibition curve with a large enough effect; inconclusive means small, poorly fitted or top-dose-only effect; inactive means flat fitted curve, though single readings scatter.

Chain of Luciferin 4-monooxygenase (Photinus pyralis) (P08659 whole entry, looked up): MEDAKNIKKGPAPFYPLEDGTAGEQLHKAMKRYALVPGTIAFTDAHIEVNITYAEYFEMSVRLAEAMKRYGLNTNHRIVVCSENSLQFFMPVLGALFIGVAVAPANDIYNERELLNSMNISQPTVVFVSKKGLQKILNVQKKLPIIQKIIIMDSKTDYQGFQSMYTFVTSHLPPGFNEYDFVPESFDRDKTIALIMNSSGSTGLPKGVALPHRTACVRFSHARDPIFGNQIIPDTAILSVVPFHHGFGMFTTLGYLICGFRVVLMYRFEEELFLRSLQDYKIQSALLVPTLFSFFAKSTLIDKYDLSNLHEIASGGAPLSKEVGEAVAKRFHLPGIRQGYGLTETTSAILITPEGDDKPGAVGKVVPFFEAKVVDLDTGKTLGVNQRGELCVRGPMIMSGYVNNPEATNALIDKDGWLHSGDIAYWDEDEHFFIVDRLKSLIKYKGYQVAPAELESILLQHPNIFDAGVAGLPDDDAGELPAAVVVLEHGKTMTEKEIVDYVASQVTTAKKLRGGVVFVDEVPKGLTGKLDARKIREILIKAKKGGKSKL

The assay concerns the target Luciferin 4-monooxygenase (Photinus pyralis) (UniProt P08659). Kind of assay: Biochemical firefly luciferase enzyme assay for NPC (AID 624030).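 Further: purified P. pyralis luciferase at 10 nM with luciferin and ATP substrate; 0% = DMSO and -100% = full luciferase inhibition by PTC124 control; nearly all actives have a fitted effect of over 70% in size.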 The conditions noted are these: purified P. pyralis luciferase, luminescence, 5 min; series mostly up to 58.6 µM; activity change, negative = inhibition: at the top concentration. An outline of the steps: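 Counter-screen for direct inhibition of the luciferase enzyme by approved-drug library compounds, run at 10 nM enzyme in 50 mM Tris acetate (final). Luminescence was read within 5 min of enzyme-buffer addition and normalized to PTC124 versus DMSO (0%).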
For `Cc1nnc2n1-c1sc(CCc3ccc(CC(C)C)cc3)cc1C(c1ccccc1Cl)=NC2C` (stereo not given), the “activity change, negative = inhibition” value was -5.12%.
Regarding `Cc1nnc2n1-c1sc(CCC(=O)N3CCOCC3)cc1C(c1ccccc1Cl)=NC2`, the Potency result was “inactive”.
On to `Cc1c(Cl)c(=O)oc2cc(OP(=O)(OCCCl)OCCCl)ccc12`, for which the “activity change, negative = inhibition” value is 0.642%.
On to `O=C(O)Cc1ccccc1`, for which the “activity change, negative = inhibition” value is -2.28%.
On to `COc1ccc2c(C(=O)c3ccc(Cl)cc3)c(C)n(CC(=O)O)c2c1`, for which the “activity change, negative = inhibition” value is -9.23%.
On to `CCN(CC)Cc1nccn1-c1ccc([N+](=O)[O-])cc1C(=O)c1ccccc1Cl`, for which the “activity change, negative = inhibition” value is -6.36%.
As to `CCC1(c2ccccc2)CCC(=O)NC1=O` (stereo not given), the “activity change, negative = inhibition” value is -4.42%.
In the case of `O=C(O)CCCCCCNC1c2ccccc2CCc2ccccc21`, the “activity change, negative = inhibition” value is 1.54%.
On to `Clc1ccc(CO/N=C(\Cn2ccnc2)c2ccc(Cl)cc2Cl)c(Cl)c1`, for which the “activity change, negative = inhibition” value is 0.968%.
Same read-out and setting: the value for `CCCCC1C(=O)NC(=O)N(C2CCCCC2)C1=O` (stereo not given) was -6.91%; that for `CC(Cc1ccccc1)NCc1ccccc1Cl` (stereo not given) was -5.67%; that for `CCOC(=O)c1ncn2c1CN(C)C(=O)c1c(I)cccc1-2` was -2.52%.
Still for that read-out and setting: the value for `CN1C(=O)[C@@H](NC(=O)c2cc3ccccc3[nH]2)N=C(c2ccccc2)c2ccccc21` was 0.0286%.
In the case of `COP(=S)(OC)Oc1ccc(S(N)(=O)=O)cc1`, the “activity change, negative = inhibition” value is -1.16%.
`CN(C)CCc1c[nH]c2ccccc12`: the “activity change, negative = inhibition” value was 2.16% [at 215 µM].
Consider `CCCN(CCC)CCc1c[nH]c2ccccc12`, for which the “activity change, negative = inhibition” value was -0.0504% [at 123 µM].
For the molecule `C[C@]12Cc3nonc3C[C@@H]1CC[C@@H]1[C@@H]2CC[C@@]2(C)[C@H]1CC[C@]2(C)O`, the “activity change, negative = inhibition” value is -4.75%.
Consider `CN1CCc2cc(Cl)c(O)cc2[C@H]2c3ccccc3CC[C@@H]21`, for which the “activity change, negative = inhibition” value was 17.7%.
As for `C[C@H]1CNCCc2ccc(Cl)cc21`, the “activity change, negative = inhibition” value is 0.0467%.
`CC[C@H](O)C(C[C@H](C)N(C)C)(c1ccccc1)c1ccccc1`: the “activity change, negative = inhibition” value was 4.65% [at 123 µM].
